Laboratory results published in PubChem BioAssay (EPA / NIEHS).
The source made the active and inactive calls. How the source made its calls: active means hit-call score of the fitted dose curve at least 0.9, where 1 is the maximum; inactive means score below 0.9.

Read-out: Monokine induced gamma interferon (MIG), CXCL9 (gene 4283)
Assay: BSK_3C_MIG: BioMAP Diversity Plus: 3C Assay for Monokine induced gamma interferon (MIG) Biomarker Activity (AID 2283021);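 on AC50: MIG protein level measured by immunoassay in the treated endothelial cultures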
Conditions: primary human endothelial cells (HUVEC); actives raise or lower the signal
Method: BSK_3C is a cell-based, multiplexed-readout assay that uses umbilical vein endothelium, a human vascular primary cell, with measurements taken at 24 hours after chemical dosing in a 96-well plate.BSK_3C_MIG is an assay component measured in the BSK_3C assay. It measures MIG antibody related to regulation of gene expression using ELISA technology.Data from the assay component BSK_3C_MIG was analyzed into 1 assay endpoint. This assay endpoint, BSK_3C_MIG, was analyzed with bidirectional fitting relative to DMSO as the negative control and baseline of activity. Using a type of binding reporter, gain or loss-of-signal activity can be used to understand changes in the signaling as they relate to the gene CXCL9. Furthermore, this assay endpoint can be referred to as a primary readout, because this assay has produced multiple assay endpoints where this one serves a signaling function. To generalize the intended target to other relatable targets, this assay endpoint is annotated to the cytokine intended target family, where the subfamily is chemotactic factor.
The levels of cell surface (or secreted, indicated by the prefix "s") biomarker endpoints were measured by ELISA. Overt cytotoxicity to cells in confluent adherent cultures (all systems other than the BT system) was assessed by measuring total protein levels using sulforhodamine B (SRB) staining in parallel cultures at the time of biomarker measurements, indicated as SRB endpoints. For proliferation assays for adherent cell types, individual cell types are cultured at sub-confluence and relative cell numbers quantified by SRB staining at time points optimized for each system (48 h: 3C and CASM3C systems; 72 h: BT and HDF3CGF systems; 96 h: SAg system). SRB was performed by staining cells with 0.1% SRB after fixation with 10% TCA and reading wells at 560 nm.Viability and proliferation of PBMC (T cells) was quantified by Alamar Blue reduction for the SAg and BT systems. For PBMC viability (referred to as PBMC Cytotoxicity within the assay endpoint names), cells were plated (75,000/well in a 96-well plate) and then chemical samples added for 1 h before addition of activators, SEB and TSST-1 (20 ng/mL final concentration each). Cells were incubated for 90 h. Then, Alamar Blue (20 uL/well) (Invitrogen, Cat DAL1100) was added for 6 h, and the plates were read with a fluorescence microplate reader at 546/580 nm (excitation/emission). For PBMC proliferation, cells were plated and activated as above but incubated for only 16 h prior to addition of Alamar Blue. Plates were read after 6 h.

Compound | outcome | AC50
O=C(O)CC(O)(CC(=O)O)C(=O)O | inactive | –
CC(C)c1cccc(C(C)C)c1NC(=O)NS(=O)(=O)c1cc(C(C)(C)O)co1 | inactive | –
Cc1cc(Cc2ccc(N)c(C)c2)ccc1N | inactive | –
CSc1ccc(Oc2ccc(S(N)(=O)=O)cc2CN(C)C)cc1C | inactive | –
O=C(O)c1cccnc1 | inactive | –
O=[Si]=O | inactive | –
CN(C)CCCN(C)CCCN(C)C | inactive | –
CC(C)(O)c1ccc(CNC(=O)c2cccnc2Oc2ccc(F)cc2)cc1 | inactive | –
CC(=O)OC1CC(C)OC(C)O1 (stereo not given) | inactive | –
CC(=O)O | inactive | –
CS(=O)(=O)c1ccc([C@@H](C[C@H]2CCC(=O)C2)C(=O)Nc2cnccn2)cc1Cl | inactive | –
O=C(O)c1[nH]n(-c2ccc(S(=O)(=O)O)cc2)c(=O)c1N=Nc1ccc(S(=O)(=O)O)cc1 | inactive | –
CCCCCCC(C=O)=Cc1ccccc1 | – | 36.3 µM (active)
CCOCCOCCO | inactive | –
C=CCCCCCCCCCCCC | inactive | –
CC1=C(C)S(=O)(=O)CCS1(=O)=O | inactive | –
O=C1O[C@H]([C@H](O)CO)C(O)=C1O | inactive | –
C/C=C/c1ccc(OC)cc1 | inactive | –
Cc1ccc(C(C)(C)C)c(O)c1 | inactive | –
CCCCCCCCCCCCCCOS(=O)(=O)O | inactive | –

Compound | outcome | AC50
O=C(O)CN(CC(=O)O)CC(=O)O | inactive | –
CCCCc1nc2cccnc2n1Cc1ccc(-c2ccccc2-c2nnn[nH]2)cc1 | inactive | –
OCC(CO)n1cnc(-c2ccc(F)cc2)c1-c1ccnc(Oc2ccccc2)n1 | inactive | –
CCCC(=O)O | inactive | –
COc1ccc(OC(F)(F)F)cc1CN[C@H]1CCCN[C@H]1c1ccccc1 | inactive | –
CC(N)=O | inactive | –
CC(COCC(C)OC(=O)c1ccccc1)OC(=O)c1ccccc1 (stereo not given) | inactive | –
C#CC(O)C(CC)CCCC (stereo not given) | inactive | –
CCCCC(CC)COC(=O)CCCCCCCC(=O)OCC(CC)CCCC (stereo not given) | inactive | –
Oc1ccc(O)cc1 | inactive | –
O=C1OC(c2ccc(O)cc2)(c2ccc(O)cc2)c2ccccc21 | inactive | –
CC(=O)CC(c1ccccc1)c1c(O)c2ccccc2oc1=O (stereo not given) | inactive | –
COC(=O)CCC(=O)OC | inactive | –
CN(C)C(=O)NC1(c2ccccc2)CCN(CC[C@@]2(c3ccc(F)c(F)c3)CN(C(=O)c3ccccc3)CCO2)CC1 | inactive | –
OCC(O)CO | inactive | –
CCCCCCC(CCCCCCCCCCC(=O)OCC(COC(C)=O)OC(C)=O)OC(C)=O (stereo not given) | inactive | –
NC(=Nc1ccccc1)Nc1ccccc1 | inactive | –
NC=O | inactive | –
CCCCC(CC)CO (stereo not given) | inactive | –
CC(C)c1cccc(C(C)C)c1 | inactive | –
